Source: PubChem BioAssay (The Scripps Research Institute Molecular Screening Center)
Sampled rows, rich in hits. Any-hit rate of the full collection: about 3.5%.
FBW7 act = FBW7 E3 ligase activators, primary screen, biochemical, AlphaScreen, human | 650,000 compounds, 0.13% hits | AID 1259310, 2017 | normalized activity (activation), % at 26.1 µM | AlphaScreen FBW7–phospho-cyclin E peptide binding, activator screen | F-box/WD repeat-containing protein 7 (Homo sapiens), Q969H0; in the data active = normalized activity above about 1.9%;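 also: purified mutant Fbw7 with reduced substrate affinity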
TEAD-YAP inh = TEAD-YAP interaction inhibition, primary screen, TEAD-YAP interaction inhibitor project, luminescence, HEK-TIYL cells; TEAD-Gal4/YAP UAS-luciferase luminescence; inhibition, % at 9.12 µM; 640,000 compounds, 1.4% hits; in the data active = inhibition above about 32%
MITF inh = MITF inhibitors, primary screen, biochemical, AlphaScreen, human. Microphthalmia-associated transcription factor (Homo sapiens), O75030. inhibition, % at 2.6 µM. 650,000 compounds, 0.91% hits. AlphaScreen MITF homodimerization, bead proximity signal; in the data active = inhibition above about 50%
Target sequence (O75030 whole entry, looked up): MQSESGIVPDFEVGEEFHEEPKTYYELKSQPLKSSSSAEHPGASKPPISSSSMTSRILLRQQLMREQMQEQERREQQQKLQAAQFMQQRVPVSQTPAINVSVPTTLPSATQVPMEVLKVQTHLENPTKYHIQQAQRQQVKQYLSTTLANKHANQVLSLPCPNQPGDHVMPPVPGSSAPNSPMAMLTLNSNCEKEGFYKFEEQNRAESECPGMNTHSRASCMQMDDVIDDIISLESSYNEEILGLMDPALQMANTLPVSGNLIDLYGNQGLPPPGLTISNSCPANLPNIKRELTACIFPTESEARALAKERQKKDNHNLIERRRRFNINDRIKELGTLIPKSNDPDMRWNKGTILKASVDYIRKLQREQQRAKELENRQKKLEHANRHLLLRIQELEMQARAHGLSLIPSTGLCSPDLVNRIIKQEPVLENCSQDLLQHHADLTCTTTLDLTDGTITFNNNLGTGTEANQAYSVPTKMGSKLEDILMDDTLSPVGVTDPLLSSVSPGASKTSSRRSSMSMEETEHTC
GPR151 ag = activators of human GPR151, primary screen, cell-based, PathHunter beta-arrestin, luminescence. PathHunter beta-arrestin GPR151 cells. G-protein coupled receptor 151 (Homo sapiens), Q8TDV0. AID 1508602, 2020. activation, % at 11.2 µM. 650,000 compounds, 1% hits; in the data active = activation above about 4.9%
Each line names hits and unclear results; the compound was inactive in the other large screens.

CCN1CCN(CC(=O)c2cc(C)n(-c3cccc(C(F)(F)F)c3)c2C)CC1	MITF inh 63
CCOc1cccc(C(=O)Nc2ccc3c(c2)OCCO3)c1	TEAD-YAP inh 58
C[C@H](Nc1nc(-c2cccc3ncccc23)cnc1N)c1ccccc1	TEAD-YAP inh 60
c1ccc(-n2cnc3c(Nc4ccc(N5CCOCC5)cc4)nc(Nc4ccc(-n5ccnc5)cc4)nc32)cc1	TEAD-YAP inh 41
O=C(Nc1ccc(N2CCOCC2)cc1)c1cc([N+](=O)[O-])ccc1Cl	TEAD-YAP inh 35
C/C(CC(C)C)=N\NC(=O)c1cccc(O)c1	TEAD-YAP inh 40
CN(C)c1ccc(NC(=S)c2ccccn2)cc1	TEAD-YAP inh 93
CCOc1ccccc1CN[C@H]1C[C@@H](C(=O)NCc2cccnc2)N(Cc2ccccc2)C1	none
O=C(N/N=C/c1cc(Cl)cc(Br)c1O)c1cccnc1	TEAD-YAP inh 79, MITF inh 64
CCOc1ccccc1OCCCNC(C)(C)C	none
CCOC(=O)c1cc2cccc(NS(=O)(=O)c3ccc(OC)cc3)c2[nH]1	TEAD-YAP inh 52.3
Nc1c(C(=O)c2ccccc2)sc2nc3c(cc12)CCCC3	TEAD-YAP inh 39.8
CC(=O)NC1=NN(C(C)=O)C(C)(c2ccc(NC(C)=O)cc2)S1 (centres undefined)	none
CCc1ccccc1OCC(=O)Nc1ccc(F)cc1	none
Cc1c(C(=O)OC(C)C)[nH]c2c1C(=O)CC(c1cccs1)C2 (centres undefined)	TEAD-YAP inh 60.1
O=C(Cn1cc2c(n1)CCCC2)NCCCN1CCCCC1	none
CC(C)CC[n+]1ccccc1/C=C/c1ccc(N(C)C)cc1	TEAD-YAP inh 91
Cc1oc2c(c1C(=O)NCC1CCCO1)C(=O)c1ccccc1C2=O (centres undefined)	TEAD-YAP inh 77.3
CCOc1ccc(NC(=O)c2ccc(F)c(S(=O)(=O)N(CC)CC)c2)cc1	TEAD-YAP inh 36.8
CNC(=O)/C(C#N)=C/c1ccc(-c2ccc(Br)cc2)o1	none
NC(=O)c1ccccc1Nc1cc(NC(=O)Cc2ccc(CN3CCOCC3)cc2)ncc1C(F)(F)F	TEAD-YAP inh 99
Cc1ccc(-n2c(SCC(=O)NCc3ccco3)nc3n[nH]c(C)c3c2=N)cc1C	TEAD-YAP inh 56.1
O=C(Nc1ccccc1)c1cccc(N2CCN(c3ccccn3)CC2)n1	none
CC(C)(c1ccccc1)c1ccc(OCC(=O)NC2CCCC2)cc1	FBW7 act 1.9
O=C(NCCOc1ccccc1)c1ccc2ccccc2n1	TEAD-YAP inh 53
c1ccc(-n2cnc3c(NCCN4CCOCC4)nc(Nc4ncccn4)nc32)cc1	none
COc1ccc(CCNc2cc(N3CCN(S(=O)(=O)N(C)C)CC3)ccc2[N+](=O)[O-])cc1OC	TEAD-YAP inh 39
COCCCNCCCOc1ccc(Cl)cc1C(C)(C)C	none
Cc1ccc(-c2nc3cc(N)ccc3o2)cc1	TEAD-YAP inh 54
COc1cccc(C2CC(=O)N3C(=C2C#N)SCC3(O)c2cccc(OC)c2)c1 (centres undefined)	TEAD-YAP inh 51.0
COc1ccc(/C=C(\NC(=O)c2ccccc2)C(=O)Nc2cccc(C(C)=O)c2)cc1	none
Cn1c(=O)c2c(nc(Cl)n2Cc2ccc([N+](=O)[O-])cc2)n(C)c1=O	none
Cc1nc2ccccc2c2nn(CC(=O)NC3CC3)c(=O)n12	none
CC(=O)c1cccc(-c2cnc3ccc(NCc4cccs4)nn23)c1	none
CC(C)Cn1cc(C(=O)N2CCCCCC2)c2c3ccccc3n(C)c2c1=O	none
CC(=O)c1ccc(OCCCC(=O)NCc2ccco2)cc1	none
Cc1cc(Br)cc(/C=N\NC(=O)c2ccc(N)cc2)c1O	TEAD-YAP inh 66
COc1ccc(/C=N/NC(=O)C2CC(=O)N(c3ccc(Br)cc3)C2)cc1 (centres undefined)	none
Cc1ccc(-c2csc(NC(=O)c3cccc(Oc4ccccc4)c3)n2)cc1	none
CC(C)Oc1ccc(NC(=O)C(Cl)Cl)cc1	none
CN(CC(=O)Nc1ccc(Cl)cc1)C(=O)CCl	TEAD-YAP inh 71
c1cnc(SCCCOc2ccc3ccccc3c2)nc1	none
COc1cc(C(=O)N/N=C(C)/C=C/c2ccccc2)cc(OC)c1OC	TEAD-YAP inh 64
NC(=O)c1cccc(Nc2ncc(F)c(-c3ccccc3)n2)c1	none
CCSC1=C(C#N)C(c2ccc(Cl)cc2)CC(=O)N1 (centres undefined)	none
CCC1OC(c2cccc(OC)c2)=Nc2ccccc21 (centres undefined)	none
Cc1cc(N2CCN(c3ncccn3)CC2)nc2ccc(NC(=O)c3ccncc3)cc12	TEAD-YAP inh 48
COc1cc(C(=O)/C=C/Nc2ccccc2C)cc(OC)c1OC	none
Cc1ccc(C(=O)Nc2nnc(SCC(=O)Nc3ccc(F)c([N+](=O)[O-])c3)s2)cc1	TEAD-YAP inh 83
O=C(C1CC1)N1CCc2cc(Br)cc(S(=O)(=O)Nc3ccccc3F)c21	TEAD-YAP inh 45
CC(=O)c1c(C)[nH]c(C(=O)CN(C)Cc2c(F)cccc2Cl)c1C	TEAD-YAP inh 48.6
Cc1ccc(OCC(=O)Nc2ccccc2)c(Br)c1	TEAD-YAP inh 70
CCCc1cc(=O)[nH]c(-n2nc(C)cc2NC(=O)c2cccc(Cl)c2)n1	FBW7 act 2.4
COc1ccccc1NC(C)C(=O)N/N=C/c1cc([N+](=O)[O-])ccc1O (centres undefined)	none
Cc1cc(C(=O)NN=C2CCN(C)CC2)c2ccccc2n1	TEAD-YAP inh 51
COc1cc(/C=C2/C(=O)N(c3cccc(C(=O)O)c3)N=C2C)cc2sc(=O)oc12	MITF inh 61
N#Cc1c(NCCN)nc(-c2ccco2)c2c1CCCC2	TEAD-YAP inh 34
CCN1C(=O)c2cccc3c(S(=O)(=O)Nc4ccccc4F)ccc1c23	none
CC(=O)N1C(=S)NC(=O)/C1=C/c1cc2cc(C)ccc2nc1N1CCOCC1	TEAD-YAP inh 38
CC(C)(C)N(Cc1ccccc1)C(=O)COC(=O)c1cccc(F)c1	none
CCOC(=O)c1[nH]c(C)c(C(=O)Nc2cccc(Cl)c2)c1C	TEAD-YAP inh 46
CN(C)C(=O)c1ccc(S(=O)(=O)NCc2ccncc2)cc1	TEAD-YAP inh 36.8
COc1ccc(-c2nc(N3CCN(C)CC3)[nH]c(=O)c2C#N)cc1	none
O=C(NCCCc1ccccc1)c1cc([N+](=O)[O-])ccc1Cl	TEAD-YAP inh 53
COc1ccc(C=Nc2ccccc2C(N)=O)c2ccccc12	TEAD-YAP inh 60.0
